Assay outcomes from PubChem.
HEK293 tox – Cytotoxic Profiling in HEK 293 Cell Line of Diverse Libraries Using Quantitative High-Throughput Screening; HEK 293 viability, ATP luminescence (CellTiter-Glo), 48-72 h; Potency, µM (titrated, usually from 115 µM), without a hit: at the highest dose activity change, negative = cytotoxicity, actives largely listed as inhibitors; 94,000 tested, 6.6% active; also: nearly all actives have a fitted effect of over 60% in size
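HEK 293 cells seeded at 250 cells/well were exposed to compound for 48 or 72 hr at 37 degree Celsius. Viability taken as ATP content by CellTiter-Glo luminescence.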
3T3 cytotox – Cytotoxic Profiling in NIH 3T3 Cell Line of Diverse Libraries Using Quantitative High-Throughput Screening; Potency, µM (top dose mostly 96.7 µM), for the others: at the top dose activity change, negative = cytotoxicity, most hits filed as inhibitors; 94,000 tested, 4.3% active; NIH 3T3 viability, CellTiter-Glo ATP luminescence, 48-72 h; also: nearly all actives have a fitted effect of over 55% in size
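ATP-dependent luminescence (CellTiter-Glo) served as the viability signal for NIH 3T3 cells treated with compound for 48 or 72 hr at 37 °C.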
HEK293 viab – GF-AFC viability counterscreen for inhibitors of alpha-synuclein gene (SNCA) expression | HEK-293-SNCA-luc viability, GF-AFC fluorescence, 24 h | Potency, µM (doses to about 57.1 µM), for inactives: at the top dose activity change, negative = cytotoxicity, usual class: cytotoxic | 150,000 tested, 0.12% active | AID 1671193, 2021;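 also: 0% = DMSO-treated cells and -100% = medium-only wells without cells; nearly all actives have a fitted effect of over 30% in size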
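Cytotoxicity counterscreen: after 24 h compound treatment of genome-edited SNCA-luciferase HEK-293 cells, live-cell protease substrate GF-AFC read by fluorescence after 30 min; activity scaled between DMSO (0%) and medium-only (-100%), curves Hill-fitted.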
FLuc inh – Firefly luciferase inhibition profiling of diverse chemical library using quantitative high-throughput screening | Luciferin 4-monooxygenase (Photinus pyralis), P08659 | purified P. pyralis luciferase, luminescence, biochemical | Potency, µM (highest dose often 115 µM), usual class: inhibitors | 76,000 tested, 2.5% active; also: nearly all actives have a fitted effect of over 65% in size
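Purified P. pyralis luciferase (10nM final) in 50mM Tris acetate pH 7.5, 10mM Mg acetate, 0.01% Tween-20, 0.05% BSA with 10uM D-luciferin and 10uM ATP. Compounds titrated qHTS. Luminescence imaged on CCD.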
SNCA expr inhib – Primary qHTS assay for inhibitors of alpha-synuclein gene (SNCA) expression; HEK-293 SNCA-luciferase knock-in, luminescence, 24 h; Potency, µM (doses to about 57.2 µM), inactives show at the top dose activity change, negative = inhibition, most hits filed as inhibitors; 140,000 tested, 0.17% active;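 also: plate controls were DMSO cells for no effect and cell-free wells for full effect; nearly all actives have a fitted effect of over 45% in size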
NPR1 antag – Natriuretic polypeptide receptor (hNpr1) antagonism - Primary qHTS | 76,000 tested, 1.6% active | Atrial natriuretic peptide receptor 1 (Homo sapiens), P16066 | HEK293 hNpr1 GloSensor cGMP, ANP-stimulated luminescence | Potency, µM (series often up to 46.3 µM), for inactives: at the top dose activity change, negative = inhibition, most hits filed as inhibitors; calls by dose curve; also: nearly all actives have a fitted effect of over 60% in size
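HEK293 cells stably expressing human Npr1 and cGMP GloSensor pGS-40F, loaded 2 h with 2% GloSensor reagent, given compound 30 min at room temperature. Luminescence read before and 20 min after 0.1 nM hNppA.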
An asterisk follows results filed as active; i = inactive; ? = inconclusive; / = no result shown; [ ] = remark or other dose. Sampled rows, rich in hits. Any-hit rate of the full collection: about 7.4%. Unless noted, calls follow the shape of the dose curve; as a rule, active = well fitted curve in the direction sought with a large enough effect; inconclusive = small, poorly fitted or top-dose-only effect, or another doubt; inactive = no such curve, though single readings can be large; an effect the other way counts as inactive or inconclusive. Unless noted, % is scaled to controls: 0 for no effect and ±100 for the full control effect; potency is read from the fitted curve at half-maximal effect.

SMILES	HEK293 tox	3T3 cytotox	HEK293 viab	FLuc inh	SNCA expr inhib	NPR1 antag
O=C(c1nc(-c2ccc(Cl)cc2Cl)c2ccccn12)N1CCCC1	?	?	-5%	/	9%	/
COCCNc1cc(-c2cccc(C(F)(F)F)c2)nc2c(C)noc12	89µM*	?	?	i	-4%[87.6 µM]	0%[70.6 µM]
N#Cc1cccnc1-c1ccc(C(=O)N2CCC(NC(=O)c3ccc(Cl)nc3)CC2)cc1	?	?	3%[12.5 µM]	/	-10%	/
O=C(NCCN[S+](=O)([O-])c1cccc(C(F)(F)F)c1)c1cccc(-c2ccsc2)c1	?	40µM*	-26%	/	-16%	/
Cc1ccc2nc(C3CCCN(Cc4ccc(-c5cncnc5)cc4)C3)[nH]c(=O)c2c1 (stereo unspecified)	5%	4%	3%	i	3%	2%
COc1ccccc1-c1ccc(C(=O)N2CCC(NC(=O)C3CC3)CC2)cc1	?	?	-7%	/	?	/
O=C(c1ccc(C(F)(F)F)cc1)N1CCc2nc(-c3ccc(Cl)cc3)nc(-c3ccccc3)c2C1	20µM*	-18%	-1%	i	24%	7%
Cc1nn(-c2ccccc2)c2c1C(C(C)C)N(C1CCCN(C(=O)Cc3cccc(Cl)c3)C1)C2=O (stereo unspecified)	28µM*	?	/	/	/	/
COc1cccc(CN2CCNc3cnc(Nc4ccccc4)cc3C2)c1	89µM*	?	-3%[87.6 µM]	i	-16%[87.6 µM]	?
COC1CN(C(=O)OCc2ccccc2)CCC(=O)N(C)c2ccccc21 (stereo unspecified)	?	-28%[46.1 µM]	-16%[23.9 µM]	/	-5%[25.6 µM]	/
CC(=O)Nc1ccc(NC(=O)Cn2ccn3nc4c(c3c2=O)CCCCC4)cc1	35µM*	?	-20%	i	?	3%
O=C(c1ccccc1)N1CCN(c2nccc(Nc3ccccc3F)n2)CC1	?	?	-2%	/	1%	/
COc1ccc(C(=O)NCCn2ccn3nc(-c4cc(C)ccc4C)cc3c2=O)cc1OC	?	?	-1%	i	17%	-19%
CC(C)(C)CN1CCOC[C@H]1c1ncc(-c2ccc(C(F)(F)F)cc2)[nH]1	71µM*	79µM*	-11%[87.6 µM]	i	6%[87.6 µM]	?
COc1ccc(-c2cn3cc(C(=O)NCc4cccc(OC)c4)nc3s2)cc1	?	?	-19%	/	-5%	/
CCN1c2cc(C(=O)Nc3cccc(Cl)c3)ccc2C(=O)N2CCCCC21 (stereo unspecified)	32µM*	?	12%[12.5 µM]	i	-5%	3%
O=C(c1ccc(Cl)nc1)N1CCN(CCn2nc3n(c2=O)CCCC3)CC1	0%	i	/	/	/	/
C[S+](=O)([O-])c1ccc(-c2nccc3c(=O)cc(-c4ccncc4)oc23)cc1	?	32µM*	2%[87.6 µM]	i	21%[87.6 µM]	-6%[70.6 µM]
O=C(NCc1ccc(C(F)(F)F)cc1)[C@@H]1CCCN1c1nccc(Nc2ccccc2Cl)n1	?	?	-5%[12.5 µM]	/	-23%	/
COCCCNC(=O)c1cc(-c2cccnc2)nc2c1cnn2C	?	?	?	/	-10%[87.6 µM]	/
CC(C)CCC(C)Nc1ncnc2c1CN(C1CCCNCC1)C(=O)CN2C (stereo unspecified)	-23%	?	-5%	/	-15%	/
COc1ccc(N2CCN(c3nc(C(=O)N4CCN(C)CC4)cs3)CC2)cc1	?	-11%	-3%	i	5%	-25%
NCc1ccc(-c2cccc(Cl)c2)cc1	45µM*	32µM*	-21%[87.6 µM]	/	34%[87.6 µM]	/
O=C(c1ccc2c(c1)OCO2)N1CCCC1c1nnc2n1CCNC2 (stereo unspecified)	-18%	-10%	-11%	/	-26%	/
COc1ccc(NC(=O)C2(C)COCc3cnc(Nc4ccccc4)nc32)cn1 (stereo unspecified)	?	?	-12%[87.6 µM]	i	6%[87.6 µM]	-8%[70.6 µM]
SMILES	HEK293 tox	3T3 cytotox	HEK293 viab	FLuc inh	SNCA expr inhib	NPR1 antag
COc1cc(-c2cc3c(nc2-c2ccccc2)nc(C(=O)NC2CCN(C)CC2)n3C)ccn1	?	?	-5%	i	13%	-8%
COc1cccc(-c2cc(-c3cccnc3)c3cncn3c2)c1OC	?	?	4%[87.6 µM]	50µM*	12%[87.6 µM]	-1%[70.6 µM]
CC(=O)Nc1ccc(CC(=O)NCCc2noc(-c3ccccc3)n2)cc1	i	-17%	-4%	/	15%	/
CC1CCCC(C)N1C(=O)c1ccc2nc(-c3ccncc3)oc2c1 (stereo unspecified)	71µM*	-29%[138 µM]	-4%[87.6 µM]	/	27%[87.6 µM]	/
COc1ccc(Nc2cnc3ccc(-c4ccc(OC)nc4)nn23)cn1	?	?	2%[87.6 µM]	i	11%[87.6 µM]	2%[70.6 µM]
COCCN1C(=O)[C@@H]2C[C@@H](CN2Cc2cnc3ccccc3c2)Oc2ccccc21	?	100µM*	-8%[87.6 µM]	i	3%[87.6 µM]	-2%[70.6 µM]
O=C(NC1CCOCC1)C1CCCCN1Cc1ccc(-c2cccs2)cc1 (stereo unspecified)	45µM*	?	2%	/	-8%	/
CC(C)(C)c1cc(C[C@@H]2C[C@H](NCc3ccccn3)C2(C)C)no1	50µM*	50µM*	2%[87.6 µM]	i	-22%[87.6 µM]	?
Cc1ccc(CC(=O)N2CCN(c3cc(-c4cccs4)[nH]n3)CC2)cc1	?	?	-10%	i	13%	-21%
COc1cccc(-c2cc(C(=O)O)cc(S(=O)(=O)N3CCSCC3)c2)c1	3%	?	-12%	i	-18%	11%
O=C(c1ccncc1)N1CCC(n2cc(-c3nc(-c4ccccc4)no3)nn2)CC1	?	32µM*	7%	?	194%	-29%
COc1ccc(NC(=O)c2ccc3c(c2)C2(CCN(C)C2)CN3CC2CC2)cc1 (stereo unspecified)	50µM*	25µM*	-18%[87.6 µM]	i	7%[87.6 µM]	-5%[70.6 µM]
